In ChEMBL document CHEMBL3988442, “University of Dundee, Small-Polar-MMV Screening Library” (2021):
About 300 (0.45%) of roughly 67,000 compounds showed an effect of 50% or more. Many of the other results were omitted from the sample, so strong results are more common in it than they were.

Each compound was assayed against Polyketide synthase Pks13 (Mycobacterium tuberculosis (strain ATCC 25618 / H37Rv)) (UniProt I6X8D2) (assay: Mycobacterium tuberculosis Polyketide synthase 13 Thioesterase (PKS13)). Details: 30 µM.
Format: functional
Design: scale not given: in the data most compounds retested in dose-response had high values

Polyketide synthase Pks13 (Mycobacterium tuberculosis (strain ATCC 25618 / H37Rv)), sequence (I6X8D2 whole entry): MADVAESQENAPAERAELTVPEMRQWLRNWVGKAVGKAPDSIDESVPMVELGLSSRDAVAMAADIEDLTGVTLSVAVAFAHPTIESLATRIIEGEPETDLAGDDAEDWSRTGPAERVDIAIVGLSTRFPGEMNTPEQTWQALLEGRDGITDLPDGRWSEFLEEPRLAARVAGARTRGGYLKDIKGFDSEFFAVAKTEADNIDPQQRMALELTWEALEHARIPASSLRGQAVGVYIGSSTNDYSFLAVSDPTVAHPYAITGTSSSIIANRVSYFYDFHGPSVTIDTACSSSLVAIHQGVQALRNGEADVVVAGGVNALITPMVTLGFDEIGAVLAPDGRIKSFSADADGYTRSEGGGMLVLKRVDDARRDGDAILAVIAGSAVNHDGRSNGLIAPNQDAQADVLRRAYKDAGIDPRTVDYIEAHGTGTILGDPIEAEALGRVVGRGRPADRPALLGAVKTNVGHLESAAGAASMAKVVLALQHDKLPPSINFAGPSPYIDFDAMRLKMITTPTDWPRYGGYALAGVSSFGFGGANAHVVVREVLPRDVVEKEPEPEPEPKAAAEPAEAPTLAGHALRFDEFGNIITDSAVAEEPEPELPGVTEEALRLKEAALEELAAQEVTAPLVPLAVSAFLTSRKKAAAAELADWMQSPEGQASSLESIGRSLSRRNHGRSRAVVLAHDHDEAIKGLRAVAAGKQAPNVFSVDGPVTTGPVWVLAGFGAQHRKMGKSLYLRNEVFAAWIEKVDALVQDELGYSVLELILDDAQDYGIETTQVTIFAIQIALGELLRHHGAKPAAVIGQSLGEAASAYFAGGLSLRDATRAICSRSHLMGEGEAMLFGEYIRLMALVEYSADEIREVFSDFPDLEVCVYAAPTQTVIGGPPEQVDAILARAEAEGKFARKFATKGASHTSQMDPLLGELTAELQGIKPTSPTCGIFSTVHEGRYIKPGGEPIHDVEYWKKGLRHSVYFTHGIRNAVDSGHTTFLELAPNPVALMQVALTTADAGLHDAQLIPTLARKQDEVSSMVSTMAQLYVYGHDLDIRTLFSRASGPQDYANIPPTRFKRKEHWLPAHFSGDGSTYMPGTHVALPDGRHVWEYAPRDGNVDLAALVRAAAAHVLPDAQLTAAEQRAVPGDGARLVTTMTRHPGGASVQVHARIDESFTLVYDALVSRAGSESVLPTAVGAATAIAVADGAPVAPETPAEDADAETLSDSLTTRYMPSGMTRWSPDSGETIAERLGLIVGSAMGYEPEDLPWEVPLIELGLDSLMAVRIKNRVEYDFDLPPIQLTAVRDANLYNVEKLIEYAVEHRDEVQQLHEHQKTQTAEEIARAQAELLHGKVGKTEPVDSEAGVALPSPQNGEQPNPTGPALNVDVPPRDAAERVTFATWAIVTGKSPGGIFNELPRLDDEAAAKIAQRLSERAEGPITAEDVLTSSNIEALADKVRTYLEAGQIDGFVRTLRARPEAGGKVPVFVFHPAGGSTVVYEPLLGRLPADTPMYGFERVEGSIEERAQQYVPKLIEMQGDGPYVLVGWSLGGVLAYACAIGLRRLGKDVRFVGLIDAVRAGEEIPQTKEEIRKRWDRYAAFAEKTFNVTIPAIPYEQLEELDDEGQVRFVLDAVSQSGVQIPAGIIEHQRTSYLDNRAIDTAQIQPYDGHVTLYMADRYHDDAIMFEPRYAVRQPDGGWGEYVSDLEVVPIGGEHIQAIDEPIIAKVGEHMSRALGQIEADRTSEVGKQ

Row | Compound | Percent Effect [%]
1 | CN1CCCN(c2nccc(-c3c[nH]c4ccc(Br)cc34)n2)CC1 | -2.62
2 | COCCN1C[C@H]2CC[C@@H]1CN(Cc1nc3ccccc3n1C)C2 | -34.6
3 | COC(=O)c1ccc(NC2CCN(CC(F)(F)F)C2=O)cc1C (stereo unspecified) | 62.3
4 | Cc1cc(C)n(-c2cncc(NCCNC(=O)C(C)C)n2)n1 | 35.4
5 | CC(=O)N1CCO[C@@H]2CN(C(=O)NCc3ccccc3)CC[C@@H]2C1 | -30.5
6 | Cc1cccc(CN2C[C@@H]3COC[C@]3(COc3cccnc3)C2)n1 | 8.46
7 | O=C(COCc1ccccc1Cl)N1CCN(c2ccc(Br)cn2)CC1 | 63.1
8 | CN(C)[C@H]1C[C@@H](Cc2cc(CO)on2)C1(C)C | -32.8
9 | O=C(c1ccco1)N1CCC(n2nc(-c3ccco3)ccc2=O)CC1 | 10.8
10 | Cc1cccc(CN2C[C@@H](NC(=O)C3CCC3)[C@H]3COC[C@H]32)n1 | -33.3
11 | CN(C)c1ncc2c(n1)C1(CCN(Cc3cccnc3)C1)COC2 (stereo unspecified) | -30.2
12 | CC(C)c1nc(CN2CCc3onc(-c4cccc(F)c4)c3C2)no1 | 91.2
13 | CN(Cc1ccccn1)C1CCC[C@@H]2CN(CC3CC3)C[C@H]12 (stereo partly specified) | -21.9
14 | O=C(c1cc(F)cc(F)c1)N1C[C@H]2CNC[C@H]2C1 | -29.4
15 | CCC(O)CN1CCN(C(=O)c2ccc(N(C)C)nn2)CC1 (stereo unspecified) | 5.36
16 | COc1ccc2nc(C3CC3)cc(C(=O)NCc3ncnn3C)c2c1 | -6.17
17 | Cc1cnn(CCNCC(=O)NCCOc2ccccc2)c1 | -11.4
18 | CC(Nc1cnn(C)c(=O)c1Cl)c1ccc(F)c(F)c1 (stereo unspecified) | 78.5
19 | CN1CCCC[C@@H]2[C@H]1[C@@H](c1ccccc1)CCN2C(=O)c1ccncc1 | 37.2
20 | Cc1ccc(N2C[C@H]3CCC[C@@H](CN(C)C)[C@H]3C2)nn1 | -24.5
21 | OCCCNc1nc(O)c2c(n1)-c1ccccc1CC21CCCCC1 | 13.8
22 | CS(=O)(=O)N1CCCC1c1cccc(Cc2ccccc2F)n1 (stereo unspecified) | 51.8
23 | N#Cc1ccc(C(=O)O)nc1/C=C/c1cccc(Cl)c1 | 51.4

Row | Compound | Percent Effect [%]
24 | CNc1cc(C)nc(NCc2cc(C)cc3c(C)c(C)[nH]c23)n1 | 13
25 | CC(=O)N1C[C@@H](F)[C@@H](OCc2nc3ccc(C#N)cc3[nH]2)C1 | -28.7
26 | Cc1cc2c(N)nc(=O)n(CC(=O)Nc3cccc(Cl)c3)c2s1 | 11.9
27 | COc1ccc2[nH]cc(-c3ccnc(NC4CCCC4)n3)c2c1 | 18.6
28 | CCOC(=O)N1CCN(C(=O)c2cc(OCC)c3ccoc3c2)CC1 | 22.8
29 | COc1ccc(NC(C)C(=O)N2CCN(c3ccccc3)CC2)cn1 (stereo unspecified) | 31.4
30 | CC(=O)N1CC[C@H]2N(C)CC[C@@]2(C(=O)Nc2cccnc2)CC1 | -11.6
31 | O=C(Nc1cnc(N2CCOCC2)nc1)c1ccc(C(F)(F)F)cc1 | 106
32 | O=C(O)[C@]12CCCN(Cc3ccccn3)[C@@H]1CCN(c1cnccn1)C2 | 95.4
33 | COCCN1C(=O)CC[C@@H]2[C@@H]1CCN2Cc1c(C)noc1C | 2.01
34 | CCc1[nH]c2c(CNc3nc(C)cc(NC)n3)cc(C)cc2c1C | 146
35 | CCOC[C@]12COC[C@H]1CN(Cc1ccc(F)c(F)c1)C2 | -14.9
36 | O=C(C[C@H]1[C@H]2CN(c3ncccn3)C[C@@H]12)Nc1cccnc1 | -4.86
37 | O=C1C[C@H]2CC[C@@H](CN1)N2C1CCSCC1 | -1.94
38 | CCC(CNC(=O)CNC(C)=O)Oc1cccc(F)c1 (stereo unspecified) | -7.54
39 | CCN1C(=O)CC[C@@H]2[C@H]1CCN2S(=O)(=O)c1cccs1 | -25.3
40 | Cc1noc([C@]23COC[C@H]2CN(S(=O)(=O)N(C)C)C3)n1 | -30.1
41 | N#Cc1ccc(N2CCCC(CO)(CCOc3ccccc3)C2)nc1 (stereo unspecified) | 13.8
42 | O=C(c1cnccn1)N1C[C@@H]2CC[C@H](C1)N(S(=O)(=O)c1cccnc1)C2 | 56.1
43 | c1cnc(NC[C@H]2OC[C@@H]3CCN(Cc4ccsc4)C[C@@H]32)nc1 | -14
44 | O=C(c1ccc(F)cc1)N1C[C@H]2CCC[C@@]2(COCc2ccccn2)C1 | -35.6
45 | O=C(COC1CCCC1)N1C[C@@H]2COC[C@]2(COc2cccnc2)C1 | -18
46 | CC(C)c1ncc2c(n1)CN(CC1CCCCO1)CC2 (stereo unspecified) | -18.6

Row | Compound | Percent Effect [%]
47 | NC(=O)c1cc(-c2cccc(C(=O)O)c2)cs1 | -10.7
48 | Cc1ccc(CN2CC[C@H]3NC(=O)CC[C@@H]32)o1 | -15.3
49 | CCC(=O)NCC(CC)Oc1cccc(F)c1 (stereo unspecified) | -2.34
50 | Cc1noc([C@@]23CCO[C@@H]2CCN(C(=O)c2ccsc2)C3)n1 | -23.9
51 | Cc1cnn(CC(C)NCC(=O)NCCc2cccs2)c1 (stereo unspecified) | -15.2
52 | O=C(OCC1CCN(c2ccccc2)C1)c1cscn1 (stereo unspecified) | 62.9
53 | CCN1C[C@H]2CCN(C(=O)C3CCCO3)CC[C@H]2S1(=O)=O (stereo partly specified) | -20.2
54 | COc1ccc(-c2cc(C3CC3)c(C#N)c(N)n2)cc1F | -126
55 | Cc1nc(CNC(=O)N2CCN(c3ccc(Cl)cn3)CC2)no1 | 7.54
56 | Cc1cc2nc(SCC(=O)N3CCCC3)n(C)c(=O)c2[nH]1 | -2.84
57 | CCCSCC(=O)N1C[C@H]2CC[C@@H]1CN(c1ncccn1)C2 | -17
58 | Fc1ccc(CN2CCO[C@H]3[C@H](OCCN4CCCC4)CC[C@@H]32)cc1 | -7.44
59 | O=C(CC1CCCC1)N1C[C@H](Oc2cccnc2)[C@H]2OCCC[C@H]21 | -7.32
60 | CN1C(=O)[C@H]2CC[C@@H]1CN(c1ncnc3ccsc13)C2 | 38.1
61 | CCC(C)NC(=O)c1ccc(-c2ccco2)[nH]c1=O (stereo unspecified) | 7.06
62 | COc1ccc(CN2C[C@H](OCC3CCOCC3)[C@H]3COC[C@H]32)cc1 | -3.35
63 | CC(C)Nc1nc2c(cc1C(=O)N(C)C)CCNCC2 | 0.822
64 | C1CCN(CCO[C@@H]2CC[C@H]3[C@H]2OCCN3CC2CCOCC2)C1 | -4.73
65 | CCn1nc(C)cc1C(=O)N1C[C@@H]2C[C@@H](c3nnc(C)[nH]3)O[C@@H]2C1 | -31.5
66 | Cc1csc2ncc(-c3ccnc(N4CCCN(C)CC4)n3)c(=O)n12 | 37.9
67 | CN1CC[C@H]2CN(C(=O)c3csc(Cc4ccccc4)n3)C[C@H]21 | -37.9
68 | O=C1CNc2ncnc(N3CCN(Cc4ccccc4)CC3)c2N1 | -2.51
69 | c1ccc2c(c1)CN(c1ncnc3sc4c(c13)CCNC4)CCO2 | 63

Row | Compound | Percent Effect [%]
70 | O=c1[nH]c(NCCO)nc2c1C1(CCCCC1)Cc1ccccc1-2 | -23
71 | N#Cc1cccc(N2CCCC(CO)(CCOc3ccccc3)C2)n1 (stereo unspecified) | 132
72 | CC(C)(CO)CNC(=O)c1cc(-c2cc[nH]n2)n2ccccc12 | 67.2
73 | CCN(CC)[C@@H]1CN(Cc2cnn(C)c2)[C@@H]2COC[C@H]12 | -19.3
74 | CC1(NC(=O)Cc2csc(C(C)(C)C)n2)CCS(=O)(=O)C1 (stereo unspecified) | -0.313
75 | O=C(C1CCC1)N1C[C@@H]2CC[C@H](C1)N(S(=O)(=O)c1ccccc1)C2 | -44.5
76 | Cc1ccc(C(=O)N2CCO[C@H]3[C@H](OCC4CCOCC4)CC[C@@H]32)o1 | -6.47
77 | O=C(CO[C@@H]1CC[C@H]2[C@H]1OCCN2c1ncccn1)N1CCCC1 | -31.3
78 | CN(C)S(=O)(=O)N1C[C@H]2CCC[C@@]2(COCc2cccnc2)C1 | -34
79 | CCO[C@H]1CC[C@H]2[C@H]1OCCN2C(=O)c1nn(C)c2ccccc12 | -2.76
80 | Cc1csc(CNc2nc3c(s2)c(C)nn3C)n1 | 24
81 | CC(=O)N1C[C@H]2CN(CC3CC3)C(=O)[C@H]2C1 | -18.6
82 | CCOCCN1Cc2ncn(C)c2C(COCC2CCOCC2)C1 (stereo unspecified) | 55.1
83 | Cc1nnc2n1CCN(C(=O)c1cc3cc(F)ccc3[nH]1)C2 | -0.338
84 | CCOc1cc(C(=O)n2cc(C)cn2)cc(OCC)c1OCC | 53.3
85 | O=C1CC[C@H]2CN(Cc3cccc(F)c3)CC[C@H]2N1CCc1c[nH]cn1 | -22.1
86 | Cc1cn2c(=O)c(-c3ccnc(N4CCC[C@@H]4CO)n3)cnc2s1 | 72.5
87 | CN1CC2(CCCN(Cc3nnc(-c4ccccc4)o3)CC2)OC1=O (stereo unspecified) | -7.32
88 | O=C(c1ccnnc1)N1C[C@H](Oc2cccnc2)[C@H]2OCCC[C@H]21 | -7.04
89 | CC1CCc2nc(O)c(C(=O)NCCN(C)C)cc2C1 (stereo unspecified) | -47.6
90 | CCn1cc(-c2cc(C(F)F)n3nc(CCC(=O)O)nc3n2)cn1 | 32.3
91 | Cc1cc(NCc2cccc(C#N)c2)ccc1C(N)=O | -10.5
92 | O=C(c1cc2cc(F)ccc2[nH]1)N1CCC(Nc2ccc(F)cc2)CC1 | 70.6

Row | Compound | Percent Effect [%]
93 | COCCN1C[C@H]2CC[C@@H]1CN(CC(=O)Nc1ccn(C)n1)C2 | -11.6
94 | O=C1[C@@H]2CCN(Cc3ccoc3)C[C@@H]2OCCN1c1cccnc1 | -7.12
95 | Cc1nc(CNC(=O)N2CCN(c3ccc(Cl)cn3)CC2)sc1C | 50.8
96 | CN(C)C[C@H]1C[C@@H](CO)CN(C(=O)c2cc(=O)[nH]c3cc(F)ccc23)C1 | -20
97 | CCN(Cc1nc2c(cnn2C)c(=O)[nH]1)c1ccccc1 | 66.8
98 | O=C(CC1CCCC1)N1C[C@H](OCc2ccncc2)[C@H]2OCCC[C@H]21 | -0.106
99 | CCOc1cc(/C=C/c2ncc(C(=O)O)s2)cc(Br)c1OC | 17.1
100 | CN(C)[C@H]1C[C@@H](Cc2cc(-c3ccc(F)cc3)on2)C1(C)C | -26.6
101 | CCC(CNc1ncnc2oc(C)nc12)Cc1ccccc1 (stereo unspecified) | -13.8
102 | COCC(=O)N1CC[C@H]2C[C@H](c3nnc(C4CC4)o3)O[C@@H]2C1 | -6.34
103 | Clc1ccc(-c2nnc([C@H]3CCN(C4CCCCC4)C3)o2)cc1 | -3.49
104 | Cc1cccc(CN2CCN(C(=O)N(C)C)[C@@H]3CS(=O)(=O)C[C@@H]32)n1 | -6.96
105 | Cc1cccc(CN2CC[C@H]3[C@H]2CCN3C(=O)c2cnn(C)c2)n1 | 3.27
106 | Cc1cc(C)c2cc(CNCc3ccco3)c3nn(C)c(=O)n3c2c1 | -29.8
107 | COCCOCC(=O)N1C[C@H]2CC[C@@H]1CN(C1Cc3ccccc3C1)C2 | -22.6
108 | CC(=O)N1CCN2C(=O)N(Cc3ccc(F)cc3)C[C@H]2C1 | -33.1
109 | CC1(NC(=O)Cc2csc(NC(=O)c3ccccc3)n2)CCS(=O)(=O)C1 (stereo unspecified) | 51.1
110 | CCOCCCNC(=O)c1cn(C(C)(C)C)c2ncccc12 | 60.2
111 | C[C@@H]1C[C@@H]2CCN(Cc3nccs3)C[C@H]2O1 | -25.2
